# T1: USP38, Q8NB14
# T1 chain: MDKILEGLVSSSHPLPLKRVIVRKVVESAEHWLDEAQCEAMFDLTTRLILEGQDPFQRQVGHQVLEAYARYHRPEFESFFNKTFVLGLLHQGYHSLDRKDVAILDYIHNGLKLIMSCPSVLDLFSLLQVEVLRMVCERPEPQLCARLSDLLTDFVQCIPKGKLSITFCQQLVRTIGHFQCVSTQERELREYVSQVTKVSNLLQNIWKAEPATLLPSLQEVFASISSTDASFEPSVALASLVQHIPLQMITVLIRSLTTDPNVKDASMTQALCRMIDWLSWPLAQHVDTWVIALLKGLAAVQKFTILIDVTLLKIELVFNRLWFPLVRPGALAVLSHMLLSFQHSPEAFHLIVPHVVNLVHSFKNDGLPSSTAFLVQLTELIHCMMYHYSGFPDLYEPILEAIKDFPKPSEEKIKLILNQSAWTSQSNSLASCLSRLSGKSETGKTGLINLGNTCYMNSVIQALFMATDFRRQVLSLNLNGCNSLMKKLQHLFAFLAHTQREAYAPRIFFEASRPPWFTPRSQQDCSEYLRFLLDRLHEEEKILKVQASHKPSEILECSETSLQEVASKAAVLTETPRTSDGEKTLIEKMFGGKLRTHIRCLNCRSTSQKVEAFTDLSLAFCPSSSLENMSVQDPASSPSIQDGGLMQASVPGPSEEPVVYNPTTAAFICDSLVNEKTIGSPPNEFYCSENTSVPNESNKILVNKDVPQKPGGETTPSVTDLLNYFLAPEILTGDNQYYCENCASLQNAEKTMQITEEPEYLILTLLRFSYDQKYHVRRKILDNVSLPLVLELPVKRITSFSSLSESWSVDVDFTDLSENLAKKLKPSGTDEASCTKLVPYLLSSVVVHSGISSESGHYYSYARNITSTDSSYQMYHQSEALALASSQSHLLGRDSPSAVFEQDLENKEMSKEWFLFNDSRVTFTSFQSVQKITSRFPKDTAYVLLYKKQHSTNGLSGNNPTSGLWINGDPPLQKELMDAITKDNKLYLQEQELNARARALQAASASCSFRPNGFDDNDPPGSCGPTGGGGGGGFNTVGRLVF
# Biological target: T1, USP38, Q8NB14
# Experiment: median log2 fold change of GCK-ALFA target abundance (FLAG IP / Myc IP barcode read proportion) (log2 ratio); each designed protein is fused to an ALFA-tag nanobody in HEK293 cells to bring the named protein to FLAG-tagged glucokinase (GCK); Myc marks an untargeted standard; higher = target protein stabilised (more abundant)
# Conditions: target protein: 3xFLAG-MCP-GCK-ALFA reporter; HEK293 landing pad (RPLP)
# Summary of the method: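 Binders fused to an ALFA nanobody were recombined as a library into HEK293 landing-pad cells, which were induced with 2 μg mL^−1 doxycycline and then transfected to express a FLAG-tagged target and a Myc-tagged standard. After 48 h, circular RNA barcodes recovered by anti-FLAG and anti-Myc immunoprecipitation of lysates were reverse transcribed, amplified and sequenced. Each binder's target abundance is the median log2 ratio of FLAG to Myc barcode read proportions, from barcodes present at ≥10^−7 in both replicates, binders carrying ≥3 barcodes per replicate, a 10^−6 pseudocount and pooled replicates.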
row,Binder,median log2 fold change
1,usp_38_diff_out_17_60_246 (protein) SAEAEKIIKELEERLEELEKRLKELEKEFKKAKAAGDKAKLEALAKEAQALLDEIADLLVELAKNSEIIDPETFLELADRASELADRAFALLKEIQKELA,-0.51
2,usp_38_diff_out_17_60_248 (protein) SAEAEAIIARLEARLEELERRLEELERRFEEAERRGDKAELEELLKELDELLGEIADLLVELAKNSELIDPETFLRLADRASELADRAFALRQRVQQALA,-1.11
3,usp_38_diff_out_18_121_249 (protein) NPEELLEELRRALEEARRALEELEKLLENREEVSLEELREALRRAADALGRAAALLREARRRIGPEYREEIERAEKELDELVDRYTELGRELFLLEAERE,-0.0715
4,usp_38_diff_out_18_121_250 (protein) DGEELLRRLREALRRAEEKLRELEELLERAEEVSLEELRAALDAAADALGEAAALLREARRRLGPEYREELEEAERRLDELVDRYTELGTRLFLLEAERQ,-0.109
5,usp_38_diff_out_18_121_251 (protein) EAKKVAEEALKAAKEATKLAKELLKAIKEGKWEKAEKLDKELDKKIKEFGRLYQELRDLRSEDPEQTKPLLKEVEKEGDKMIDIYNEAGTALFLAEAERQ,-0.563
6,usp_38_diff_out_17_26_242 (protein) EAEERRREARERLERLREETERALEEIDRLIAEGKFEEARKLLEETVRKATEEMTEILELAADDPELMEEALRAWDEISDRLAARYRELQAAIAAAKAAA,0.467
7,usp_38_diff_out_18_14_255 (protein) SEELEKATISNLNSLKEDVKKDTERVIKLLEKNKDDPERVKRITERANRNLAGVRTYAEEVLKEAEEKGWEEVKKAAEELLKTVDEAKKKIEEKVKEVLA,0.0514
8,usp_38_diff_out_18_14_256 (protein) SEELTKAEISNLESLKKSVKEDTERVIRLLEKNKDDPERVKRIYERAQRNLAGVETYAKEVLERAKKEGDEELAKAAEELLKEIEEARKRIEEKVKEVLA,0.00955
9,usp_38_diff_out_17_26_241 (protein) SMEERRKEAEELLRRLEEETEKALEEIEKLIEEGKFEEARKLLDEAVDYATETATRILELAADDPELMDRALAVIGRIFDRLAEAYRRLEEARRRAEEEA,-0.00366
10,usp_38_diff_out_18_121_253 (protein) EAEKLAEEALKLAEKLKELSEELLKAIKEGDLEKAEKLKKEMEELLKELGRKYLELRDLRAEHPEETKELLKEVEKKANEAIDKYEKAERAYFEFLAEQA,-1.1
11,usp_38_diff_out_17_26_244 (protein) SAEERNKKARELLEELKREAEKGLEEIRKLIEAGKFEEARKKLDELVTEVTERMLEILELAADNPELMEEALAAYDEISDAIAAAYRELQEARRAAAAAA,-0.152
12,usp_38_diff_out_18_14_257 (protein) SKELTEATISNLKSLKEDVKEDTERVIRLLEKNKDDPERVKRIYERAKRNLAGVEKYAKEVLKEAKENGDEELAKAAEELLKAVEEARERIEEEVKRVLA,0.0724
13,usp_38_diff_out_17_35_245 (protein) SLEEKERELLERTRRAAEEALRRARELLEAAKADPSQIDRYLAEARAVLDRFLAEAADILIEAAKLEIDAEVLQEIGDIIDRASDELQAILDELEALKAA,0.015
14,usp_38_diff_out_17_26_243 (protein) SAEEKRKKARELLKKLKEESEKALEEIKKLIKEGKFEEAEKLLEETVKKVTETTLEILELAADDPELVEEVLEAYDEISDKLAQAYKELQKAKKEAAAKA,-0.0758
15,usp_38_diff_out_17_60_247 (protein) SAEAEEIIERLKKRLEELEKRLEELEKRFEEAKKKGDKEELEKLLKEAKELIDEIADLLVELAKNSELIDPETFLELADRASELADRAFKLKQEIEKELA,0.108
16,usp_38_diff_out_18_121_254 (protein) KAEELAKKALELAEEIEKLSKELLKAIKEGNKEKAEELRKKLDEKIRELGRLYQELRDLHAENPHETRELLKEVNEKANKAIDEREKAETAYFEFLAEQE,-0.478

# Source: the supplement of paper PMC12632987
